In PubChem BioAssay (NCATS):
Results filed as inconclusive are left out. Entries that show only a call come without a potency. The source made the active and inactive calls. Calls come from the whole dose curve; as a rule, active = well fitted inhibition curve with a large enough effect; inconclusive = small, poorly fitted or top-dose-only effect; inactive = flat fitted curve, though single readings scatter.

tested on: Zika virus NS2B-NS3 protease; experiment: Primary screen GU AMC qHTS for Zika virus inhibitors (AID 1347154); settings: Zika NS2B-NS3 unlinked protease, AMC fluorogenic substrate; series mostly up to 54.1 µM; note: nearly all actives have a fitted effect of over 70% in size
Procedure, shortened: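 Fluorogenic AMC-substrate cleavage by noncovalent NS2B-NS3 protease complex (25 nM, pH 8.0 Tris buffer with Tween 20) followed for 15 minutes at room temperature (~20% conversion). Percent inhibition from ex340/em450 signal change, fitted by 4-parameter Hill equation.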
Potency is the fitted concentration of half-maximal effect.

Compound	Potency
NC(=O)C(c1ccccc1)(c1ccccc1)[C@@H]1CCN(CCc2ccc3c(c2)CCO3)C1	inactive
COc1ccnc2c1CCCCC2S(=O)c1nc2ccccc2[nH]1 (stereo unspecified)	35.5 µM (active)
COC(=O)C1=C(C)NC(C)=C(C(=O)OCC(C)=O)C1c1ccccc1[N+](=O)[O-] (stereo unspecified)	inactive
O=C(O)c1cc(=O)c2ccccc2[nH]1	inactive
CCCCCCCCCCCCOCCO	inactive
Cc1ccc(O)c(-n2nc3ccccc3n2)c1	inactive
c1ccc(CCNc2nc(-c3ccccc3)cs2)cc1	inactive
CCOc1ccc2nc(S(N)(=O)=O)sc2c1	inactive
Cc1cc(O)c2ccccc2c1O	inactive
CC1(C)S[C@@H]2[C@H](NC(=O)[C@H](N)c3ccccc3)C(=O)N2[C@H]1C(=O)O	inactive
Nc1c(CC(=O)O)cccc1C(=O)c1ccc(Br)cc1	inactive
NC(=S)NCCC[C@H](N)C(=O)O	inactive
Cc1ccc(C(=O)c2ccc(CC(=O)O)n2C)cc1	inactive
Cc1c(N)c(=O)n(-c2ccccc2)n1C	inactive
CO[C@@]1(NC(=O)Cc2cccs2)C(=O)N2C(C(=O)O)=C(COC(N)=O)CS[C@@H]21	inactive
N#C/C(=C\c1ccc(O)c(O)c1)C(=O)NCc1ccccc1	inactive
CCCCCCCCCCCCCCCCCC(=O)O	inactive
O=C(O)c1ccccc1Nc1cccc(C(F)(F)F)c1	inactive

Compound	Potency
Cc1[nH]cnc1CN1CCc2c(c3ccccc3n2C)C1=O	inactive
CCCC(=O)OC[C@@H](OC(=O)CCC)[C@@H](OC(=O)CCC)[C@H](Cn1c2nc(=O)[nH]c(=O)c-2nc2cc(C)c(C)cc21)OC(=O)CCC	inactive
O=C(CCN1CCN(CCO)CC1)N1c2ccccc2Sc2ccc(C(F)(F)F)cc21	inactive
CCCCC1C(=O)N(c2ccccc2)N(c2ccc(O)cc2)C1=O (stereo unspecified)	inactive
CCCCCCCC/C=C/C(=O)O	inactive
O=C(Nc1ccc(C(=O)O)c(O)c1)c1ccccc1	inactive
C=CCCCCCCCCC(=O)O	inactive
c1ccc2sc(SN3CCOCC3)nc2c1	inactive
CCCCCCCCCCCC(=O)[O][Sn]([CH2]CCC)([CH2]CCC)[O]C(=O)CCCCCCCCCCC	inactive
Cc1c(Nc2ncccc2C(=O)O)cccc1C(F)(F)F	inactive
COc1cc(NC(C)CCCN)c2ncccc2c1 (stereo unspecified)	inactive
COc1cc2c3cc1Oc1cc(ccc1O)C[C@@H]1c4c(cc(OC)c(O)c4Oc4ccc(cc4)C[C@@H]3N(C)CC2)CC[N+]1(C)C	inactive
c1ccc2sc(SSc3nc4ccccc4s3)nc2c1	inactive
CC(C(=O)O)c1ccc(C(=O)c2ccccc2)s1 (stereo unspecified)	inactive
CC(C(=O)O)c1ccc(C(=O)c2cccs2)cc1 (stereo unspecified)	inactive
O=C(/C=C/c1ccccc1)NCCO	inactive
Nc1cc(-c2ccncc2)c[nH]c1=O	inactive
O=C1C(SCCO)=C(SCCO)C(=O)c2ccccc21	inactive
